We go through one sequence from paper PMC7862700, “An all-to-all approach to the identification of sequence-specific readers for epigenetic DNA modifications on cytosine”.

Common to all, as to experiment: DAPPL (digital affinity profiling via proximity ligation, sequencing); 10 mM Tris-HCl pH 7.5, 50 mM NaCl, 1 mM DTT, 4% glycerol, room temperature, 30 min; GST-TFs on glutathione beads, 16-mer random dsDNA library, 0.1% formaldehyde crosslink after washing; high values mean tight binding
In one experiment the target is T1, FEV (Homo sapiens, UniProt Q99581 1-238).
T1 sequence: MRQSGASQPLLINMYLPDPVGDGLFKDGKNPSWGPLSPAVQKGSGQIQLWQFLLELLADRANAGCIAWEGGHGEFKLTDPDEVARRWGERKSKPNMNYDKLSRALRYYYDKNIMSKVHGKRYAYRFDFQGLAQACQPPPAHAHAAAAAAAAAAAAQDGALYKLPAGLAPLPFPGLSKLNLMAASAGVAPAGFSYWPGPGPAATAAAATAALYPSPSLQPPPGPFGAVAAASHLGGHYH
As to conditions: protein: recombinant; tags: N-terminal GST; dsDNA, one strand shown. In a few lines: (§1)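 Human transcription factors were made in yeast as GST fusions, captured on glutathione beads and barcoded with DNA. With a tag-only sample included, the pool was incubated with 200 nmole of a random double-stranded 16-mer DNA library in Tris/NaCl/DTT/glycerol buffer at room temperature for 30 min, then crosslinked with 0.1% formaldehyde after washing, ligated by proximity, amplified and sequenced. For binding signal, each hexamer's read frequency for a factor is divided by its frequency for the tag-only sample.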

The next experiment deals with ETV5 (Homo sapiens, UniProt P41161 1-510). As to conditions: protein: recombinant; tags: N-terminal GST; dsDNA, one strand shown. Summed up:
as §1

The next experiment concerns the target HSF1 (Homo sapiens, UniProt Q00613 1-529). As to conditions: protein: recombinant; tags: N-terminal GST; chain copies: 3; dsDNA, one strand shown. In a few lines:
as §1

A further experiment deals with T2, SPIC (Homo sapiens, UniProt Q8N5J4 1-248).
T2 sequence: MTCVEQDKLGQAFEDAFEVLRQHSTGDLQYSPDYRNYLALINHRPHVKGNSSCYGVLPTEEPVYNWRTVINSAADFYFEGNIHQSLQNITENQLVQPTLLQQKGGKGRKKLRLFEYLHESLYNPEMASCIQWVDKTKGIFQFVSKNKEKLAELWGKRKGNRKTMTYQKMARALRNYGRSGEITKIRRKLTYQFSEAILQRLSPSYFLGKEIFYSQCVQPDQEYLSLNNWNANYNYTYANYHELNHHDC
As to conditions: protein: recombinant; tags: N-terminal GST; dsDNA, one strand shown. Summed up: as §1

Another experiment addresses ELF4 (Homo sapiens, UniProt Q99607 1-663). To be noted: protein: recombinant; tags: N-terminal GST; dsDNA, one strand shown. In a few lines: as §1
The target in a further experiment is T3, ELK4 (Homo sapiens, UniProt P28324-2 1-405).
T3 sequence: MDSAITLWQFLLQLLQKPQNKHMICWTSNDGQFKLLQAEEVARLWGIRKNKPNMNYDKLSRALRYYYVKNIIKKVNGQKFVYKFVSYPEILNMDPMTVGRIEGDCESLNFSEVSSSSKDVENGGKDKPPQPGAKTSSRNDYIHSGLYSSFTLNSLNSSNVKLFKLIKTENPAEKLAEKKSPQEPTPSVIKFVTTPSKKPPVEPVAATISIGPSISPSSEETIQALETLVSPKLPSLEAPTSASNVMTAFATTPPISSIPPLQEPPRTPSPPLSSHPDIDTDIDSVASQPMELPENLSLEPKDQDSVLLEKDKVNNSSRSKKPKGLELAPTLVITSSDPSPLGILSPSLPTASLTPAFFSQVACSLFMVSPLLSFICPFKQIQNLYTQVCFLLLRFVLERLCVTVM
As to conditions: protein: recombinant; tags: N-terminal GST; dsDNA, one strand shown. Summed up: as §1

In another experiment the target is T4, ETV2 (Homo sapiens, UniProt O00321 1-342).
T4 sequence: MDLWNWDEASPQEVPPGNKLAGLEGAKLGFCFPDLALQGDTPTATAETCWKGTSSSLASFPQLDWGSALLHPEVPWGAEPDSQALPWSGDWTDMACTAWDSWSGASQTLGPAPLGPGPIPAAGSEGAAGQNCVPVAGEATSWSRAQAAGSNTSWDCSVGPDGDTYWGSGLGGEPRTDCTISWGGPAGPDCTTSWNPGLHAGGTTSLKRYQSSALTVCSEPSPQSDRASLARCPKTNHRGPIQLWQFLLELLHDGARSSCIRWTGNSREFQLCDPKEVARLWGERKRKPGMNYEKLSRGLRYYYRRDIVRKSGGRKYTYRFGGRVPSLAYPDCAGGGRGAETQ
As to conditions: protein: recombinant; tags: N-terminal GST; dsDNA, one strand shown. In a few lines: as §1

Another experiment concerns the target T5, ELF3 (Homo sapiens, UniProt P78545 1-371).
T5 sequence: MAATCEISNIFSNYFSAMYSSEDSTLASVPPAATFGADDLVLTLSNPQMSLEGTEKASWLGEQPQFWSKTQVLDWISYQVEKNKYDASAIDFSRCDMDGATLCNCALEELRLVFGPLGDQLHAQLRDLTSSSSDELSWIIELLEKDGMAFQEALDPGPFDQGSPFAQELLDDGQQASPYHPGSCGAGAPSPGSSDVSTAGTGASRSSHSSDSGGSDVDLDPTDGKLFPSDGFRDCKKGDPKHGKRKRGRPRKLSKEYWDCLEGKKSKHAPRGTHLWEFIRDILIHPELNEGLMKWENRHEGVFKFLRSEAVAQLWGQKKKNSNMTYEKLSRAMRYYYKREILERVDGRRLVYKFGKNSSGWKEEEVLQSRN
As to conditions: protein: recombinant; tags: N-terminal GST; dsDNA, one strand shown. Summed up:
as §1

The target in another experiment is CRX (Homo sapiens, UniProt O43186 1-299). To be noted: protein: recombinant; tags: N-terminal GST; dsDNA, one strand shown. In a few lines: as §1
A further experiment concerns the target ETV1 (Homo sapiens, UniProt P50549 1-477). As to conditions: protein: recombinant; tags: N-terminal GST; dsDNA, one strand shown. Summed up: as §1
Another experiment concerns the target T6, ERF (Homo sapiens, UniProt P50548 1-548).
T6 sequence: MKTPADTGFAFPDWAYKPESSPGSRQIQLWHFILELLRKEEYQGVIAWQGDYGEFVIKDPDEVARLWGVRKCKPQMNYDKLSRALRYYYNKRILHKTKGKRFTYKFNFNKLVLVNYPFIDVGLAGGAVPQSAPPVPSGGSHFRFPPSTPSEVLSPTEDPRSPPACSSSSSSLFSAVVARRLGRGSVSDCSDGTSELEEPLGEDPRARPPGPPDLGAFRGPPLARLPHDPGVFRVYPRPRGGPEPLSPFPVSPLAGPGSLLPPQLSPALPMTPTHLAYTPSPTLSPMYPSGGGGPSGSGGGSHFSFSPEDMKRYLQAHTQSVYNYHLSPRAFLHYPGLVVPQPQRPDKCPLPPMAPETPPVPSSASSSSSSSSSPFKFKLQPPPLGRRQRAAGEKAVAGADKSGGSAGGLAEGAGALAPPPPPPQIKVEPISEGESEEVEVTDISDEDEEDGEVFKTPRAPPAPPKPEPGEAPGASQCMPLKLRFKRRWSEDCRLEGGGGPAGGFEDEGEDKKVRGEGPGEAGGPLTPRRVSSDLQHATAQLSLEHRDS
As to conditions: protein: recombinant; tags: N-terminal GST; dsDNA, one strand shown. Summed up: as §1

The target in the next experiment is T7, ETV3L (Homo sapiens, UniProt Q6ZN32 1-361).
T7 sequence: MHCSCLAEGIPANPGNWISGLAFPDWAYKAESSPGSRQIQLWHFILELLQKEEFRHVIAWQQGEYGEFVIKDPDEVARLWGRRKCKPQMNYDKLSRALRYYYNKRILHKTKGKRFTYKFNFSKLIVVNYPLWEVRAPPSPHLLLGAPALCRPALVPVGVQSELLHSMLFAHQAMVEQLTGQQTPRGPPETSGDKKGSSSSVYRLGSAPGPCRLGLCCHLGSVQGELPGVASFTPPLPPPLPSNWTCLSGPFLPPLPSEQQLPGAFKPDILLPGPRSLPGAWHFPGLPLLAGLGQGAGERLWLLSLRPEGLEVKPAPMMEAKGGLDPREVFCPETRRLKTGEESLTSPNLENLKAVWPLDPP
As to conditions: protein: recombinant; tags: N-terminal GST; dsDNA, one strand shown. In a few lines:
as §1

A further experiment addresses T8, ETS2 (Homo sapiens, UniProt P15036 1-469).
T8 sequence: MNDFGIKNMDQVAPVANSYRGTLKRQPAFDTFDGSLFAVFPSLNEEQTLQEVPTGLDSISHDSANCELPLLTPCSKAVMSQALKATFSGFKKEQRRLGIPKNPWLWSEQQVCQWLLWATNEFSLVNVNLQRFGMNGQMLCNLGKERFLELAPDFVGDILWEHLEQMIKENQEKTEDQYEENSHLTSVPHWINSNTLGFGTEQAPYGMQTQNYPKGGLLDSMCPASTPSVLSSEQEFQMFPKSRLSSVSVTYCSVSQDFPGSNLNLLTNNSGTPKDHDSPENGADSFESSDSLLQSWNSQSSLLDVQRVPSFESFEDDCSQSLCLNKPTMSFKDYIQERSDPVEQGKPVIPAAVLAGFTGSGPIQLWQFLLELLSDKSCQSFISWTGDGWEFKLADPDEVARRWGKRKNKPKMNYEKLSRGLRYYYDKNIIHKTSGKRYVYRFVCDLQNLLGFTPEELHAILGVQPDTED
To be noted: protein: recombinant; tags: N-terminal GST; dsDNA, one strand shown. Summed up:
as §1

Another experiment deals with T9, SPDEF (Homo sapiens, UniProt O95238 1-335).
T9 sequence: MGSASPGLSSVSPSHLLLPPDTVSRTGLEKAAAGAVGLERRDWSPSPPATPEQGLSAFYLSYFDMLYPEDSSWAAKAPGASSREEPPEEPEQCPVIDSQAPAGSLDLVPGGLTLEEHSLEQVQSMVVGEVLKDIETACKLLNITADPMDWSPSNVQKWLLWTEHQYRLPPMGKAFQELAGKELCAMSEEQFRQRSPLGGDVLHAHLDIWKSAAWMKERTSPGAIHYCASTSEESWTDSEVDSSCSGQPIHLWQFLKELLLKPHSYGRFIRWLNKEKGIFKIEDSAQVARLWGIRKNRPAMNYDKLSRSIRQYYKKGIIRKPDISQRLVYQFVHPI
To be noted: protein: recombinant; tags: N-terminal GST; dsDNA, one strand shown. In a few lines:
as §1

The target of the next experiment is T10, ETV7 (Homo sapiens, UniProt Q9Y603 1-341).
T10 sequence: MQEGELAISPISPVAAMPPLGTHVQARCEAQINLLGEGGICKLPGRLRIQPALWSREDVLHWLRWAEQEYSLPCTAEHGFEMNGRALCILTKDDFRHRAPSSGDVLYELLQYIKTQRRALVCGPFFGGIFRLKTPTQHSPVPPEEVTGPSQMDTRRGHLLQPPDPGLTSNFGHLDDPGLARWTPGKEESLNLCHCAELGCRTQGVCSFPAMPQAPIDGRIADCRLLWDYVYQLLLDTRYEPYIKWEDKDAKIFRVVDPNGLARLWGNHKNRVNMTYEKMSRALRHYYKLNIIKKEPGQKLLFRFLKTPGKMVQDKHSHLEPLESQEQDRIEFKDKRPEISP
As to conditions: protein: recombinant; tags: N-terminal GST; dsDNA, one strand shown. In a few lines: as §1

The next experiment has as its target T11, ELF5 (Homo sapiens, UniProt Q9UKW6-2 1-255).
T11 sequence: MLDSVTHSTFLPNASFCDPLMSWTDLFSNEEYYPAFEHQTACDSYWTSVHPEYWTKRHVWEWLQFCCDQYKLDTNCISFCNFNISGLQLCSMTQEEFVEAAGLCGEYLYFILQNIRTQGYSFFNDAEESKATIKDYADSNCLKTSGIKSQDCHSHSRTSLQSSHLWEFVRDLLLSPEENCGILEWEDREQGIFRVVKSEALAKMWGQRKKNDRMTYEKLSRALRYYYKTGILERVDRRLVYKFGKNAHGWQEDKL
To be noted: protein: recombinant; tags: N-terminal GST; dsDNA, one strand shown. In a few lines: as §1

The next experiment has as its target T12, ETV3 (Homo sapiens, UniProt P41162-2 1-143).
T12 sequence: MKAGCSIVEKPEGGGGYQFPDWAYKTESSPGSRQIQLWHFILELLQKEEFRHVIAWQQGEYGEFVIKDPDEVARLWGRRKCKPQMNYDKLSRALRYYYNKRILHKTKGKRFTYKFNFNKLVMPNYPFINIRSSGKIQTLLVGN
To be noted: protein: recombinant; tags: N-terminal GST; dsDNA, one strand shown. Summed up: as §1

The next experiment deals with ETV6 (Homo sapiens, UniProt P41212 1-452). As to conditions: protein: recombinant; tags: N-terminal GST; dsDNA, one strand shown. Summed up: as §1
ETV6, sequence (P41212 whole entry): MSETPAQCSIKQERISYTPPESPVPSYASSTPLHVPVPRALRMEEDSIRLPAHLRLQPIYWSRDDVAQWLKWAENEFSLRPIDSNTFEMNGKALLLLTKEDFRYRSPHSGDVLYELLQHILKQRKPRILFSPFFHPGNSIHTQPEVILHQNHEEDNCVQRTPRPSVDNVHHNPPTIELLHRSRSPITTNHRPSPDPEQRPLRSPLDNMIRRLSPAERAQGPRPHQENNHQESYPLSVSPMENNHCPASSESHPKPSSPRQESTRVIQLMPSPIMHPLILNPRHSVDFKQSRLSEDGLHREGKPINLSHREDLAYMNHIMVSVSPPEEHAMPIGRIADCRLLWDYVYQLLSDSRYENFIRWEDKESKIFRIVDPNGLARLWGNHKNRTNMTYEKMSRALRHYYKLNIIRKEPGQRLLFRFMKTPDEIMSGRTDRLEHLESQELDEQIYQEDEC

HSF1, sequence (Q00613 whole entry): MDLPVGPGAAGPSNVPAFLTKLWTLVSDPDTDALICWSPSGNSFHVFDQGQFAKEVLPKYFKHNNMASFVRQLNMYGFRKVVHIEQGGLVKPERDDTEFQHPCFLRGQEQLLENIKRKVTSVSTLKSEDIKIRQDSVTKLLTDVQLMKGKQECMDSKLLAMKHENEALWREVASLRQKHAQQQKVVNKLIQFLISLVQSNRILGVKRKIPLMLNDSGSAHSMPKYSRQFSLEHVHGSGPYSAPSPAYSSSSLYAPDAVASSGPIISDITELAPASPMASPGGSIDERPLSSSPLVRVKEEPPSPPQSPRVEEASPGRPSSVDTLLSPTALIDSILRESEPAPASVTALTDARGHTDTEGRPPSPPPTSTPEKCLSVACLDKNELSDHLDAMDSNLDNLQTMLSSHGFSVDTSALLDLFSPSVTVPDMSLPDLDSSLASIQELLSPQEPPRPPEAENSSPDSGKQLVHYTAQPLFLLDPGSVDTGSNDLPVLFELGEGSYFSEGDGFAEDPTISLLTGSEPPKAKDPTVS
ETV1, sequence (P50549 whole entry): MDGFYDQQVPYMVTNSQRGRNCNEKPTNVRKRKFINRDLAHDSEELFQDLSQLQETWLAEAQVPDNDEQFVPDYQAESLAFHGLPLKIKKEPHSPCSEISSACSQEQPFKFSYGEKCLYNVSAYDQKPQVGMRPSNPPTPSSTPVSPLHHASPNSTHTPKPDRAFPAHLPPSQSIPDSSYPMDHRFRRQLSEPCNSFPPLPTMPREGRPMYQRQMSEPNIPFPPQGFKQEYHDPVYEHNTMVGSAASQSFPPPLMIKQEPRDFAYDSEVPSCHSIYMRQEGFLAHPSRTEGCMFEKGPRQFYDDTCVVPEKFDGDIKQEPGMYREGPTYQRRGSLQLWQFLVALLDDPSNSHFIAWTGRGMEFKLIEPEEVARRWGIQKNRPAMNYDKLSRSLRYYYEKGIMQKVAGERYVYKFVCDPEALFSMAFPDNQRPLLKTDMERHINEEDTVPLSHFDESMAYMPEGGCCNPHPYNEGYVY
CRX, sequence (O43186 whole entry): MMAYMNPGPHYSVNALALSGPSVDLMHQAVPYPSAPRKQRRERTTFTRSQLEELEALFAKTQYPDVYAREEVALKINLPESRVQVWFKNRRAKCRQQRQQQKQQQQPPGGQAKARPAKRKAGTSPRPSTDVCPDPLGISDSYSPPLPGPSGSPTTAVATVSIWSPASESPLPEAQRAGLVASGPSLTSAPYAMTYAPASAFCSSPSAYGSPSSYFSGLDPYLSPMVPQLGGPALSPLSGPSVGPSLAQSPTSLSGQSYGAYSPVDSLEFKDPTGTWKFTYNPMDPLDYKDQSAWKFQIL
ELF4, sequence (Q99607 whole entry): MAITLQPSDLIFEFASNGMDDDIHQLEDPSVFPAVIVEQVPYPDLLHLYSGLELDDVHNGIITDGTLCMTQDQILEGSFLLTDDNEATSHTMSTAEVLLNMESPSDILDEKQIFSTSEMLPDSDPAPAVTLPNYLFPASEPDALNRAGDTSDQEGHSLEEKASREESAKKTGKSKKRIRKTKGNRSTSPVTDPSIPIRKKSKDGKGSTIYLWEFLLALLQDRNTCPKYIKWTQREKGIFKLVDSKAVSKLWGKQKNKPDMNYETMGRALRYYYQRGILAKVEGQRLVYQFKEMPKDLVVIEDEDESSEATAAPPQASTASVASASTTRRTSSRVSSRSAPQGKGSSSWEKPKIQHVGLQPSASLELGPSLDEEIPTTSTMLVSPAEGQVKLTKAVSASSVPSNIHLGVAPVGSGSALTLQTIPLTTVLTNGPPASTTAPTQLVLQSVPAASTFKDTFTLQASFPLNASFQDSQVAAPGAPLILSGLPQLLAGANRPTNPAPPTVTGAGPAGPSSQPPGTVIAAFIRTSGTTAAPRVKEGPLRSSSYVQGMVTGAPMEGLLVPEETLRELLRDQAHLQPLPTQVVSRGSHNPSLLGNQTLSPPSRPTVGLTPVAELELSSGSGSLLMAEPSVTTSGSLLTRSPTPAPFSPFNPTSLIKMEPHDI
ETV5, sequence (P41161 whole entry): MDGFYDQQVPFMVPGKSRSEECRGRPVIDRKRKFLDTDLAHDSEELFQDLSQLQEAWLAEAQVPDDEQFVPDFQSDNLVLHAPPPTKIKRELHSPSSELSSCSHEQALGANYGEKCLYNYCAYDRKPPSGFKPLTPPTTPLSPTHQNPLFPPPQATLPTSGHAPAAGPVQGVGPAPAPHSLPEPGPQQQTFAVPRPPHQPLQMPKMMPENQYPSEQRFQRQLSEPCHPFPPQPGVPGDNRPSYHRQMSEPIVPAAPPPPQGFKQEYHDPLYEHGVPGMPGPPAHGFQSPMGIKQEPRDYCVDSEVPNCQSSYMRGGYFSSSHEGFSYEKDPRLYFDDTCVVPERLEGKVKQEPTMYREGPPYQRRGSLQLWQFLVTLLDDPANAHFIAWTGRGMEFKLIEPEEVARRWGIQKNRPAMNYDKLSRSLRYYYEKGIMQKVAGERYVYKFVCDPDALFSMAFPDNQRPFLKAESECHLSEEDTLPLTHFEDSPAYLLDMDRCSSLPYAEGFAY

Take CCTGAC: the binding signal in the experiment with FEV was 1.5 fold enrichment (6-mer frequency, TF over GST control); with ETV5 it was 1.71 fold enrichment (6-mer frequency, TF over GST control); in the experiment with HSF1, 1.2 fold enrichment (6-mer frequency, TF over GST control); with SPIC, 1.3 fold enrichment (6-mer frequency, TF over GST control); with ELF4 it was 1.42 fold enrichment (6-mer frequency, TF over GST control); in the experiment with ELK4, 1.5 fold enrichment (6-mer frequency, TF over GST control). In addition, the binding signal with ETV2 is 1.61 fold enrichment (6-mer frequency, TF over GST control); with ELF3, 1.7 fold enrichment (6-mer frequency, TF over GST control); with CRX it was 1.11 fold enrichment (6-mer frequency, TF over GST control); in the experiment with ETV1 it was 1.61 fold enrichment (6-mer frequency, TF over GST control); with ERF it was 1.37 fold enrichment (6-mer frequency, TF over GST control); with ETV3L, 1.59 fold enrichment (6-mer frequency, TF over GST control). Besides, the binding signal with ETS2 is 1.56 fold enrichment (6-mer frequency, TF over GST control); with SPDEF, 1.51 fold enrichment (6-mer frequency, TF over GST control); with ETV7, 1.46 fold enrichment (6-mer frequency, TF over GST control); with ELF5, 1.63 fold enrichment (6-mer frequency, TF over GST control); with ETV3 it was 1.44 fold enrichment (6-mer frequency, TF over GST control); with ETV6, 1.6 fold enrichment (6-mer frequency, TF over GST control).
